Test results taken from PubChem BioAssay AID1159580 (chemical genetic matrix, 2015).
Among all 5,500 compounds or so, about 2,000 (36%) were called active. About 18% were inconclusive and are not listed. This is one part of the list. Unmarked numbers belong to inactive results. Cut-off read from the data, not from the text of the source: active = normalized growth mostly below about 0.91 (no sharp cut-off); inconclusive = no clear call, values can overlap the other calls; inactive = mostly above about 0.92.

Assay: chemical genetic growth profiling, strain panel (AID 1159580);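 note: tested at 20 µM; growth read once vehicle control cultures reached saturation at 30 °C; 1 = growth at the plate median or of vehicle wells; lower values mean less growth of the strain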
Details: growth OD

Compound: Oc1c(I)cc(I)c2cccnc12
- normalized growth (S. cerevisiae deletion strains, locus YJL187C, strain SWE1, stronger effect = lower value): 0.0737 (active)
- normalized growth (S. cerevisiae deletion strains, locus YJR043C, strain POL32, stronger effect = lower value): 0.08 (active)
- normalized growth (S. cerevisiae deletion strains, locus YJR066W, strain TOR1, stronger effect = lower value): 0.106 (active)
- normalized growth (S. cerevisiae deletion strains, locus YKL009W, strain mrt4, stronger effect = lower value): 0.274 (active)
- normalized growth (S. cerevisiae deletion strains, locus YKL068W, stronger effect = lower value): 0.479 (active)
- normalized growth (S. cerevisiae deletion strains, locus YKL085W, strain MDH1 (second series), stronger effect = lower value): 0.253 (active)
- normalized growth (S. cerevisiae deletion strains, locus YKL085W, strain MDH1, stronger effect = lower value): 0.253 (active)
- normalized growth (S. cerevisiae deletion strains, locus YKL160W, strain elf1, stronger effect = lower value): 0.0775 (active)
- normalized growth (S. cerevisiae deletion strains, locus YKL190W, strain CNB1, stronger effect = lower value): 0.0667 (active)
- normalized growth (S. cerevisiae deletion strains, locus YKR001C, strain vps1, stronger effect = lower value): 0.1 (active)
- normalized growth (S. cerevisiae deletion strains, locus YKR026C, strain gcn3, stronger effect = lower value): 0.0967 (active)
- normalized growth (S. cerevisiae deletion strains, locus YKR091W, strain srl3, stronger effect = lower value): 0.129 (active)
- normalized growth (S. cerevisiae deletion strains, locus YLL001W, strain dnm1, stronger effect = lower value): 0.085 (active)
- normalized growth (S. cerevisiae deletion strains, locus YLL026W, stronger effect = lower value): 0.652 (active)
- normalized growth (S. cerevisiae deletion strains, locus YLL041C, strain sdh2, stronger effect = lower value): 0.083 (active)
- normalized growth (S. cerevisiae deletion strains, locus YLR027C, strain aat2, stronger effect = lower value): 0.0875 (active)
- normalized growth (S. cerevisiae deletion strains, locus YLR039C, strain RIC1, stronger effect = lower value): 0.156 (active)
- normalized growth (S. cerevisiae deletion strains, locus YLR058C, strain SHM2, stronger effect = lower value): 0.0693 (active)
- normalized growth (S. cerevisiae deletion strains, locus YLR102C, strain apc9, stronger effect = lower value): 0.0939 (active)
- normalized growth (S. cerevisiae deletion strains, locus YLR113W, strain HOG1, stronger effect = lower value): 0.128 (active)
- normalized growth (S. cerevisiae deletion strains, locus YLR221C, strain rsa3, stronger effect = lower value): 0.118 (active)
- normalized growth (S. cerevisiae deletion strains, locus YLR258W, strain gsy2, stronger effect = lower value): 0.0729 (active)
- normalized growth (S. cerevisiae deletion strains, locus YLR262C, strain YPT6 (second series), stronger effect = lower value): 0.109 (active)
- normalized growth (S. cerevisiae deletion strains, locus YLR262C, strain YPT6, stronger effect = lower value): 0.184 (active)
- normalized growth (S. cerevisiae deletion strains, locus YLR268W, strain sec22, stronger effect = lower value): 0.104 (active)
- normalized growth (S. cerevisiae deletion strains, locus YLR320W, strain mms22, stronger effect = lower value): 0.111 (active)
- normalized growth (S. cerevisiae deletion strains, locus YLR330W, strain CHS5, stronger effect = lower value): 0.0767 (active)
- normalized growth (S. cerevisiae deletion strains, locus YLR342W, strain FKS1 (second series), stronger effect = lower value): 0.0828 (active)
- normalized growth (S. cerevisiae deletion strains, locus YLR342W, strain FKS1, stronger effect = lower value): 0.0814 (active)
- normalized growth (S. cerevisiae deletion strains, locus YLR357W, strain rsc2, stronger effect = lower value): 0.178 (active)
- normalized growth (S. cerevisiae deletion strains, locus YLR370C, strain arc18, stronger effect = lower value): 0.0851 (active)
- normalized growth (S. cerevisiae deletion strains, locus YLR371W, strain rom2, stronger effect = lower value): 0.137 (active)
- normalized growth (S. cerevisiae deletion strains, locus YLR384C, strain iki3, stronger effect = lower value): 0.0849 (active)
- normalized growth (S. cerevisiae deletion strains, locus YLR418C, strain cdc73, stronger effect = lower value): 0.16 (active)
- normalized growth (S. cerevisiae deletion strains, locus YML016C, strain PPZ1, stronger effect = lower value): 0.0635 (active)
- normalized growth (S. cerevisiae deletion strains, locus YML032C, strain rad52, stronger effect = lower value): 0.115 (active)
- normalized growth (S. cerevisiae deletion strains, locus YML120C, strain ndi1, stronger effect = lower value): 0.0935 (active)
- normalized growth (S. cerevisiae deletion strains, locus YML124C, strain tub3, stronger effect = lower value): 0.0977 (active)
- normalized growth (S. cerevisiae deletion strains, locus YMR058W, strain fet3, stronger effect = lower value): 0.0746 (active)
- normalized growth (S. cerevisiae deletion strains, locus YMR078C, strain ctf18, stronger effect = lower value): 0.11 (active)
- normalized growth (S. cerevisiae deletion strains, locus YMR125W, strain sto1, stronger effect = lower value): 0.112 (active)
- normalized growth (S. cerevisiae deletion strains, locus YMR129W, stronger effect = lower value): 0.256 (active)
- normalized growth (S. cerevisiae deletion strains, locus YMR205C, strain PFK2, stronger effect = lower value): 0.108 (active)
- normalized growth (S. cerevisiae deletion strains, locus YMR223W, strain ubp8, stronger effect = lower value): 0.108 (active)
- normalized growth (S. cerevisiae deletion strains, locus YMR231W, strain pep5, stronger effect = lower value): 0.105 (active)
- normalized growth (S. cerevisiae deletion strains, locus YMR307W, strain GAS1, stronger effect = lower value): 0.145 (active)
- normalized growth (S. cerevisiae deletion strains, locus YNL067W, strain RPL9B, stronger effect = lower value): 0.0655 (active)
- normalized growth (S. cerevisiae deletion strains, locus YNL071W, strain lat1, stronger effect = lower value): 0.236 (active)
- normalized growth (S. cerevisiae deletion strains, locus YNL183C, strain NPR1, stronger effect = lower value): 0.103 (active)
- normalized growth (S. cerevisiae deletion strains, locus YNL209W, strain ssb2, stronger effect = lower value): 0.0737 (active)
- normalized growth (S. cerevisiae deletion strains, locus YNL233W, strain BNI4, stronger effect = lower value): 0.073 (active)
- normalized growth (S. cerevisiae deletion strains, locus YNL248C, strain rpa49, stronger effect = lower value): 0.11 (active)
- normalized growth (S. cerevisiae deletion strains, locus YNL250W, strain rad50, stronger effect = lower value): 0.0949 (active)
- normalized growth (S. cerevisiae deletion strains, locus YNL271C, strain bni1, stronger effect = lower value): 0.177 (active)
- normalized growth (S. cerevisiae deletion strains, locus YNL298W, strain CLA4, stronger effect = lower value): 0.271 (active)
- normalized growth (S. cerevisiae deletion strains, locus YNL307C, strain MCK1, stronger effect = lower value): 0.115 (active)
- normalized growth (S. cerevisiae deletion strains, locus YNL322C, strain KRE1 (second series), stronger effect = lower value): 0.128 (active)
- normalized growth (S. cerevisiae deletion strains, locus YNL322C, strain KRE1, stronger effect = lower value): 0.0647 (active)
- normalized growth (S. cerevisiae deletion strains, locus YNR049C, strain mso1, stronger effect = lower value): 0.0812 (active)
- normalized growth (S. cerevisiae deletion strains, locus YNR052C, strain pop2, stronger effect = lower value): 0.0966 (active)
- normalized growth (S. cerevisiae deletion strains, locus YOL012C, strain htz1): 0.333
- normalized growth (S. cerevisiae deletion strains, locus YOL147C, strain pex11, stronger effect = lower value): 0.0953 (active)
- normalized growth (S. cerevisiae deletion strains, locus YOR001W, strain rrp6, stronger effect = lower value): 0.21 (active)
- normalized growth (S. cerevisiae deletion strains, locus YOR061W, strain CKA2, stronger effect = lower value): 0.0666 (active)
- normalized growth (S. cerevisiae deletion strains, locus YOR069W, strain VPS5, stronger effect = lower value): 0.0731 (active)
- normalized growth (S. cerevisiae deletion strains, locus YOR070C, strain gyp1, stronger effect = lower value): 0.575 (active)
- normalized growth (S. cerevisiae deletion strains, locus YOR080W, strain dia2, stronger effect = lower value): 0.09 (active)
- normalized growth (S. cerevisiae deletion strains, locus YOR083W, strain WHI5, stronger effect = lower value): 0.112 (active)
- normalized growth (S. cerevisiae deletion strains, locus YOR106W, strain vam3, stronger effect = lower value): 0.0906 (active)
- normalized growth (S. cerevisiae deletion strains, locus YOR136W, strain idh2, stronger effect = lower value): 0.156 (active)
- normalized growth (S. cerevisiae deletion strains, locus YOR144C, strain elg1, stronger effect = lower value): 0.0898 (active)
- normalized growth (S. cerevisiae deletion strains, locus YOR184W, strain ser1, stronger effect = lower value): 0.133 (active)
- normalized growth (S. cerevisiae deletion strains, locus YOR231W, strain MKK1, stronger effect = lower value): 0.14 (active)
- normalized growth (S. cerevisiae deletion strains, locus YOR265W, strain rbl2, stronger effect = lower value): 0.0593 (active)
- normalized growth (S. cerevisiae deletion strains, locus YOR270C, strain vph1, stronger effect = lower value): 0.129 (active)
- normalized growth (S. cerevisiae deletion strains, locus YOR290C, strain snf2, stronger effect = lower value): 0.0939 (active)
- normalized growth (S. cerevisiae deletion strains, locus YOR316C, strain cot1, stronger effect = lower value): 0.0886 (active)
- normalized growth (S. cerevisiae deletion strains, locus YPL051W, strain arl3, stronger effect = lower value): 0.0895 (active)
- normalized growth (S. cerevisiae deletion strains, locus YPL078C, strain atp4, stronger effect = lower value): 0.0936 (active)
- normalized growth (S. cerevisiae deletion strains, locus YPL106C, strain sse1, stronger effect = lower value): 0.16 (active)
- normalized growth (S. cerevisiae deletion strains, locus YPL240C, strain hsp82, stronger effect = lower value): 0.0764 (active)
- normalized growth (S. cerevisiae deletion strains, locus YPL256C, strain CLN2, stronger effect = lower value): 0.15 (active)
- normalized growth (S. cerevisiae deletion strains, locus YPR119W, strain clb2, stronger effect = lower value): 0.0998 (active)
- normalized growth (S. cerevisiae deletion strains, locus YPR141C, strain kar3, stronger effect = lower value): 0.235 (active)
- normalized growth (S. cerevisiae deletion strains, locus YPR163C, strain tif3, stronger effect = lower value): 0.107 (active)
- normalized growth (S. cerevisiae deletion strains, locus YPR167C, strain met16, stronger effect = lower value): 0.103 (active)
- normalized growth (S. cerevisiae deletion strains, strain wtn01, stronger effect = lower value): 0.116 (active)
- normalized growth (S. cerevisiae strains, strain wild type, stronger effect = lower value): 0.0715 (active)
